Screening results: PubChem BioAssay, National Center for Advancing Translational Sciences (NCATS)
NS1 function inh – blocks influenza NS1 protein function; 270,000 compounds, 0.4% hits; Potency, µM (top dose mostly 46.1 µM); calls by dose curve; further: actives are rising curves; nearly all actives have a fitted effect of over 50% in size
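In this qHTS, NS1 from influenza A is expressed in budding yeast, where it slows growth. Cells are switched from glucose to 2% galactose medium (pH 6.0, -URA), treated with compound, and growth recovery is read at OD600.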
Sm TGR block – blocks Schistosoma mansoni thioredoxin glutathione reductase; Q962Y6; purified TGR, DTNB reduction, TNB absorbance 405 nm; Potency, µM (top dose mostly 114 µM), most hits filed as inhibitors; 360,000 compounds, 3% hits; further: nearly all actives have a fitted effect of over 60% in size
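TGR 20 nM + NADPH 100 uM (dispensed conc.), cpd preinc 15 min RT; start with NADPH (500 uM addition) then DTNB (15 mM addition). Kinetic TNB absorbance, 405 nm filter. Four-parameter Hill fit across titration.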
Giardia FBPA inh – Giardia lamblia aldolase inhibition; Potency, µM (titrated, usually from 59.6 µM), usual class: inhibitors; A8B2U2; 290,000 compounds, 0.71% hits; purified Giardia FBPA; further: nearly all actives have a fitted effect of over 55% in size
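Giardia FBPA (40 nM reagent) was preincubated 10 min at RT with compound (up to 57.5 uM final), then substrate plus GAPDH/TPI/NAD/arsenate coupling system with diaphorase/resazurin was added; resorufin fluorescence (525/598 nm) was read after 20 min.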
LmPK inh – blocks Leishmania mexicana pyruvate kinase activity; Potency, µM (highest dose often 57.5 µM), most hits filed as inhibitors; 290,000 compounds, 0.37% hits; Q27686; purified LmPK, Kinase-Glo ATP luminescence, 1 h
Target sequence (Q27686 whole entry, looked up): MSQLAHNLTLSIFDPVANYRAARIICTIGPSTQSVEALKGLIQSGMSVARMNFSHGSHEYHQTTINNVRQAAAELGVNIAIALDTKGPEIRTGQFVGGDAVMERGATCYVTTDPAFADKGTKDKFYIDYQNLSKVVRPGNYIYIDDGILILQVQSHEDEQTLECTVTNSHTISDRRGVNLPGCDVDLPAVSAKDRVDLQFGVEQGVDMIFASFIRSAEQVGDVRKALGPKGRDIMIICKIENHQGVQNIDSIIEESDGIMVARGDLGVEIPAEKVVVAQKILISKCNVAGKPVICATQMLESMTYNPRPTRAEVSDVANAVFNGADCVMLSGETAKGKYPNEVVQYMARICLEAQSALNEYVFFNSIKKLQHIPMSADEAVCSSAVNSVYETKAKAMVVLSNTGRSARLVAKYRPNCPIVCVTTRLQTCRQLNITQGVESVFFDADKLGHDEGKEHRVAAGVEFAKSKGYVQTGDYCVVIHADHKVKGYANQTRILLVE
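Purified LmPK (0.1 nM) with 0.5 mM PEP and 0.1 mM ADP in imidazole buffer pH 7.2 with MgCl2/KCl, 1 h at room temperature. ATP formed was read by luciferase luminescence and normalized to no-enzyme and uninhibited controls.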
TbPYK inhibitor – T. brucei pyruvate kinase inhibition; Q57TT1; TbPYK enzyme, Kinase-Glo Plus ATP luminescence, 45 min; Potency, µM (doses to about 76.8 µM), most hits filed as inhibitors; 410,000 compounds, 0.12% hits; AID 624173; further: nearly all actives have a fitted effect of over 50% in size
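Assay buffer: 50 mM TEA pH 7.2, 100 mM KCl, 10 mM MgCl2, 0.05% BSA, 0.01% Tween-20. Pyruvate kinase from T. brucei plus substrate met compound, then ADP (130 uM final). Luminescence was read post 45 min RT.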
RE007 growth inh – less growth of the S. pombe RE007 Vpr strain; Potency, µM (series often up to 92.2 µM), actives largely listed as inhibitors; S. pombe RE007 Vpr strain, BacTiter-Glo ATP luminescence, 24 h; 360,000 compounds, 0.21% hits; active means well fitted falling curve with a large enough effect; inconclusive means small, poorly fitted or top-dose-only effect; inactive means no such curve, though single readings can be large or run the other way; further: nearly all actives have a fitted effect of over 50% in size
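Fission yeast strain RE007, carrying one chromosomally integrated HIV-1 vpr copy, was seeded at OD 0.01 in PMG+AL medium with 23 nL pinned compound. After 24 h at 30 °C and 99% humidity, viability was read by BacTiter-Glo luminescence.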
Hits are given with their value; [ ] = another dose, or the depositor's remark. Hits are enriched below; roughly 3.5% of the tested compounds scored in any of these assays. Unless noted, the call rests on the fitted dose curve; in most records, active means well fitted curve in the direction sought with a large enough effect; inconclusive means small, poorly fitted or top-dose-only effect, or another doubt; inactive means no such curve, though single readings can be large; an effect the other way counts as inactive or inconclusive.

For CCOC(=O)c1cccc(NC(=O)c2oc3c(c2C)-c2nn(CC)cc2CC3)c1 the results were Sm TGR block inactive and TbPYK inhibitor inactive.
`CCCOc1ccc(C2C(=O)N(C3CCCCCC3)CC(=O)N2Cc2ccc(OC)cc2)cc1OC` (stereo not given) gave Sm TGR block inactive and TbPYK inhibitor inactive.
C[C@@H]1C[C@H]2[C@@H]3CCC4=CC(=O)C=C[C@]4(C)C3(F)[C@@H](O)C[C@]2(C)[C@@]1(O)C(=O)CO (stereo not given in full) was read as TbPYK inhibitor inactive.
`COc1ccc(NC(=O)CCc2c(C)nc3c(c2C)c(=O)n(C)c(=O)n3C)cc1OC` gave Sm TGR block inactive and TbPYK inhibitor inactive.
Screening Oc1ccc(C[C@H]2NCCc3cc(O)c(O)cc32)cc1O returned NS1 function inh inactive, Sm TGR block 18µM, Giardia FBPA inh inactive, LmPK inh inconclusive, TbPYK inhibitor inactive and RE007 growth inh inactive.
For N/C(=N\OC(=O)c1ccc2c(c1)OCO2)c1cccc([N+](=O)[O-])c1 the results were NS1 function inh inactive, Giardia FBPA inh inactive, LmPK inh inactive, TbPYK inhibitor inactive and RE007 growth inh inactive.
CCN1CC2=C(OC(N)=C(C#N)C2c2cccs2)/C(=C/c2cccs2)C1 (stereo not given) was read as NS1 function inh inactive, Sm TGR block 35µM, Giardia FBPA inh inconclusive, LmPK inh inactive, TbPYK inhibitor inactive and RE007 growth inh inactive.
O=C(CCn1c(=O)c2cccn2c2cccnc21)NCc1ccccc1Cl was read as Sm TGR block inconclusive and TbPYK inhibitor inactive.
`O=C(COc1ccc(/C=C\[N+](=O)[O-])cc1)N1CCOCC1` gave Sm TGR block 22µM, Giardia FBPA inh inactive, LmPK inh inactive, TbPYK inhibitor inactive and RE007 growth inh inactive.
CC(=O)Nc1ccc(N2C(=O)CC(N3CC(C)OC(C)C3)C2=O)cc1 (stereo not given) was read as NS1 function inh inactive, Sm TGR block 22µM, Giardia FBPA inh inactive, LmPK inh inactive, TbPYK inhibitor inactive and RE007 growth inh inactive.
For Cc1ccc2nc(Cl)c(C3CC(c4ccco4)=NN3C(=O)CCCC(=O)O)cc2c1 (stereo not given) the results were NS1 function inh inactive, Sm TGR block 35µM, Giardia FBPA inh inactive, LmPK inh inactive, TbPYK inhibitor inactive and RE007 growth inh inactive.
O=C(C[n+]1cccc(NC(=O)c2ccccc2)c1)c1cccc([N+](=O)[O-])c1 was read as Sm TGR block inactive, Giardia FBPA inh inactive, LmPK inh inactive, TbPYK inhibitor inactive and RE007 growth inh inactive.
Screening COc1ccc(NS(=O)(=O)c2ccc(NC(=S)NC(=O)c3ccc(Br)cc3)cc2)nn1 returned NS1 function inh inconclusive, Sm TGR block 40µM, Giardia FBPA inh inactive, LmPK inh inactive, TbPYK inhibitor inactive and RE007 growth inh inactive.
For CC1=CC(=O)C(C(C)C)=C/C1=N/OS(=O)(=O)c1ccccc1 the results were NS1 function inh inactive, Sm TGR block 25µM, Giardia FBPA inh 20µM, LmPK inh inactive, TbPYK inhibitor inactive and RE007 growth inh inconclusive.
O=[N+]([O-])c1ccc(Sc2nccn2Cc2ccccc2)c([N+](=O)[O-])c1 was read as NS1 function inh inactive, Sm TGR block 28µM, LmPK inh inactive, TbPYK inhibitor inactive and RE007 growth inh inactive.
Screening COc1cc(OC)c(OC)cc1CN1CCN(Cc2ccc(SC)cc2)CC1 returned Sm TGR block inactive, Giardia FBPA inh inconclusive, LmPK inh inactive, TbPYK inhibitor inactive and RE007 growth inh inactive.
`Cc1cccc(N2CCN(C(=O)Cn3nc(C)c4sc5ccccc5c4c3=O)CC2C)c1` (stereo not given) gave Sm TGR block inactive and TbPYK inhibitor inactive.
Screening COc1ccc(OC)c(Nc2nc(=O)c3cccnc3s2)c1 returned NS1 function inh inactive, Giardia FBPA inh inconclusive, LmPK inh inactive, TbPYK inhibitor 35µM and RE007 growth inh inactive.
`COc1cccc(C(=O)N2CCN(Cc3ccccc3C(F)(F)F)CC2)c1` gave NS1 function inh inactive, Sm TGR block inactive, Giardia FBPA inh inconclusive, LmPK inh inactive, TbPYK inhibitor inactive and RE007 growth inh inactive.
Screening CC(=O)c1ccc(NC(=O)c2ccc3c(c2)nnn3C2CCCC2)cc1 returned Sm TGR block inactive and TbPYK inhibitor inactive.
Screening O=C(NCc1ccco1)/C(=C\c1ccco1)NC(=O)c1cccs1 returned NS1 function inh inactive, Sm TGR block 28.2µM, Giardia FBPA inh inactive, LmPK inh inactive, TbPYK inhibitor inactive and RE007 growth inh inactive.
`COc1ccc(S(=O)(=O)N2CCN(C(=O)/C=C/c3ccco3)CC2)cc1` gave Sm TGR block 8.9µM, TbPYK inhibitor inactive and RE007 growth inh inactive.
`CCn1c(C(=O)Nc2ccccc2C(=O)OC)cc2sc(Cl)cc21` gave Sm TGR block inactive and TbPYK inhibitor inactive.
For COc1ccc(-c2nnc(SCC(=O)N(C)Cc3ccccc3)o2)cc1OC the results were Sm TGR block inactive and TbPYK inhibitor inactive.
For CC(C)COC(=O)c1cc(-c2ccc(/C=N/n3cnnc3)o2)ccc1Cl the results were NS1 function inh inactive, Sm TGR block 22µM, Giardia FBPA inh inactive, LmPK inh inactive, TbPYK inhibitor inactive and RE007 growth inh inactive.
`COc1ccc(NC(=O)CSc2nc3c(c(=O)n2-c2ccccc2)SCC3)c(OC)c1` gave NS1 function inh inactive, Sm TGR block 25µM, Giardia FBPA inh inactive, LmPK inh inactive, TbPYK inhibitor inactive and RE007 growth inh inactive.
Cc1oc2c(c(=O)c1C)C(=O)CC(c1ccccc1)C2 (stereo not given) was read as NS1 function inh inactive, Sm TGR block inactive, Giardia FBPA inh inactive, LmPK inh inactive, TbPYK inhibitor inactive and RE007 growth inh inactive.
COc1ccc2cc1Oc1cc3c(cc1OC)CC[N+](C)(C)C3Cc1ccc(cc1)Oc1c(OC)c(OC)cc3c1C(C2)[N+](C)(C)CC3 (stereo not given) was read as TbPYK inhibitor inactive.
For Cc1ccc(Oc2c(C(N)=O)cc([N+](=O)[O-])cc2[N+](=O)[O-])cc1 the results were NS1 function inh inactive, Sm TGR block 11µM, Giardia FBPA inh inactive, LmPK inh inactive, TbPYK inhibitor inactive and RE007 growth inh inactive.
`Cc1cccc(N2C(=O)C(Cl)=C(N3CCOCC3)C2=O)c1` gave NS1 function inh inactive, Sm TGR block 40µM, Giardia FBPA inh inactive, LmPK inh inactive, TbPYK inhibitor inactive and RE007 growth inh inactive.
For Cc1ccc(SC2=C(Sc3ccc(C)cc3)C(=O)c3ccccc3C2=O)cc1 the results were NS1 function inh inactive, Sm TGR block inconclusive, Giardia FBPA inh inconclusive, LmPK inh inconclusive, TbPYK inhibitor inconclusive and RE007 growth inh inactive.
Fc1ccc(-c2noc3ncnc(NC4CCCCC4)c23)cc1 was read as Sm TGR block inactive and TbPYK inhibitor inactive.
Screening Cn1c(=O)c2c(SCc3ccccc3)nc(-c3ccco3)nc2n(C)c1=O returned NS1 function inh inactive, Sm TGR block inactive, Giardia FBPA inh inactive and LmPK inh inactive.
Screening Cc1nccn1-c1c([N+](=O)[O-])c(=O)n(C)c2ccccc12 returned NS1 function inh inactive, Sm TGR block inactive, Giardia FBPA inh inactive, LmPK inh inactive, TbPYK inhibitor inactive and RE007 growth inh inactive.
